Source: PubChem BioAssay (NCI)
The panel holds about 83,000 compounds, 20% with a hit somewhere; the sample as a whole holds those more often.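 How to read the values: 0–100, growth inhibition (40 = 60% inhibited); 0, no net growth; -100 to 0, cell death (-40 = 40% of starting cells died; -100 = all dead).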 Unmarked numbers belong to inactive results. The source made the active and inactive calls. The calls were made as follows: active = growth percent below 10; inactive = the rest.

What was measured:
Experiment in all cases: NCI-60 one-dose screen, 48 h (100 = growth as untreated, 0 = no growth, -100 = all killed)
EKVX NSCLC = conditions: 10 µM unless noted
SN12C renal = conditions: 10 µM unless noted
UO-31 renal = conditions: 10 µM unless noted
TK-10 renal = conditions: 10 µM unless noted
ACHN renal = conditions: 10 µM unless noted
CAKI-1 renal = conditions: 10 µM
A498 renal = conditions: 10 µM unless noted
CCRF-CEM leukemia = conditions: 10 µM unless noted
RPMI-8226 leukemia = conditions: 10 µM unless noted
OVCAR-8 ovarian = conditions: 10 µM unless noted
OVCAR-5 ovarian = conditions: 10 µM unless noted
OVCAR-4 ovarian = conditions: 10 µM unless noted
SK-OV-3 ovarian = conditions: 10 µM unless noted
IGROV1 ovarian = conditions: 10 µM unless noted
HS 578T breast = conditions: 10 µM unless noted
NCI/ADR-RES ovarian = conditions: 10 µM unless noted
MOLT-4 leukemia = conditions: 10 µM unless noted
SR leukemia = conditions: 10 µM unless noted
OVCAR-3 ovarian = conditions: 10 µM unless noted

Row | Compound | growth (EKVX NSCLC) | growth (SN12C renal) | growth (UO-31 renal) | growth (TK-10 renal) | growth (ACHN renal) | growth (CAKI-1 renal) | growth (A498 renal) | growth (CCRF-CEM leukemia) | growth (RPMI-8226 leukemia) | growth (OVCAR-8 ovarian) | growth (OVCAR-5 ovarian) | growth (OVCAR-4 ovarian) | growth (SK-OV-3 ovarian) | growth (IGROV1 ovarian) | growth (HS 578T breast) | growth (NCI/ADR-RES ovarian) | growth (MOLT-4 leukemia) | growth (SR leukemia) | growth (OVCAR-3 ovarian)
1 | COc1ccc([C@H]2[C@H](O)C(=O)N2c2cc(OC)c(OC)c(OC)c2)cc1 | 44.4% | 20.3% | 32.4% | 69.8% | 26.8% | 28.4% | -17.5% (active) | 26.7% | 22.8% | 2.46% (active) | 29.5% | 69.8% | 37.7% | 29.6% | 16.6% | 18% | – | – | –
2 | CC(=O)Nc1ccc(NC(=O)Nc2cccc(-c3nc(-c4ccc(NC(=O)c5cccnc5)cc4Cl)no3)c2)cc1C(F)(F)F | -39% (active) | -65% (active) | 52.9% | -31.7% (active) | 34.2% | -68.9% (active) | -64.8% (active) | – | – | -9.07% (active) | -49.4% (active) | -53.7% (active) | -57.9% (active) | -54% (active) | -22.9% (active) | 69.2% | -30.8% (active) | -25.1% (active) | –
3 | COCCOc1ccc(-c2csc(NC(C)=O)n2)cc1NS(=O)(=O)c1cccc2c(N(C)C)cccc12 | 85.2% | 79.8% | 64.2% | -21.2% (active) | 72% | 71.3% | 74.8% | 105% | 69.6% | 97.6% | 105% | 86.8% | 119% | 77.1% | 88% | 84.4% | – | – | –
4 | Clc1ccccc1/C=C/c1nn2c(-c3ccncc3)nnc2s1 | 94.2% | 103% | 93.1% | 126% | 104% | 87.9% | 95.2% | 97.6% | 101% | 103% | 109% | 103% | 121% | 102% | 97.7% | 106% | – | – | –
5 | Cn1cc(-c2nn3cc(-c4cccnc4)nc3s2)c2ccccc21 | 43.8% | 33.4% | 32.2% | 80.5% | 48.1% | 43.5% | 36.6% | 38% | 30.4% | 36.4% | 36.6% | 76.6% | 50.7% | 40.2% | 31.3% | 18.9% | – | – | –
6 | CCNCCCn1c2c(c3cc(OC)c(OC)cc3c1=O)C(=O)c1cc(OC)cnc1-2 | 43.3% | 20.8% | 18% | 64.4% | 6.11% (active) | 18.3% | 15.8% | 8.89% (active) | -34.9% (active) | 14.1% | 46.2% | 6.87% (active) | -32.1% (active) | 32.3% | 80.2% | 26.9% | – | – | –
7 | COc1ccc([C@H]2[C@H](O)C(=O)N2c2cc(OC)c(OC)c(OC)c2)cc1Cl | 50.1% | 22.2% | 32.8% | 85.4% | 26.6% | 30.6% | -17% (active) | 16.4% | 19% | -12.7% (active) | 30.3% | 74.4% | 27.3% | 22.8% | 13.6% | -10.6% (active) | – | – | –
8 | C=CCn1c(SCC(=O)Nc2cccc(C(=O)/C=C/c3ccc(OC)c(OC)c3)c2)nc2ccccc2c1=O | 100% | 96.8% | 74.6% | 116% | 92.2% | 75.7% | 89.3% | 78.5% | 38.7% | 89.5% | 96.1% | – | 108% | 90.5% | 88.9% | 91.8% | – | – | –
9 | COc1cc2c3c(n(CCCNCC4CC4)c(=O)c2cc1OC)-c1cc2c(cc1C3=O)OCO2 | 66% | 44.6% | 49.8% | 72.5% | -73.1% (active) | -72.5% (active) | 68.6% | -9.44% (active) | -42.8% (active) | -60.5% (active) | -66.8% (active) | 1.27% (active) | 8.75% (active) | 56% | 95.3% | -13.6% (active) | – | – | –
10 | COc1cnc2c(c1)C(=O)c1c-2n(CCCNCC2CC2)c(=O)c2cc(F)ccc12 | 13.3% | 0.563% (active) | -81.7% (active) | -32.9% (active) | -62% (active) | -27.2% (active) | -31% (active) | -2.04% (active) | -38.5% (active) | -61.6% (active) | -6.47% (active) | -4.75% (active) | -38% (active) | 10.3% | 26.1% | 5.01% (active) | – | – | –
11 | Nc1n[nH]c2cccc(C#Cc3cccc(NC(=O)c4cccc(OC(F)(F)F)c4)c3)c12 | 91% | 39.7% | 26.9% | 97.1% | 31.7% | 48.3% | 56.4% | – | 57.2% | 60.3% | 50.7% | 66.7% | 105% | 19.9% | 1.43% (active) | 57.1% | 35.4% | 47% | –
12 | COc1cc2c3c(n(CCCNC4CCCCC4)c(=O)c2cc1OC)-c1cc2c(cc1C3=O)OCO2 | -65.3% (active) | -70.3% (active) | 84.5% | -95% (active) | -6.15% (active) | 73.9% | 86.2% | -25.3% (active) | -46.5% (active) | -66.8% (active) | -86.4% (active) | 93.2% | 104% | -30.9% (active) | 90.5% | -22.9% (active) | – | – | –
13 | COc1cnc2c(c1)C(=O)c1c-2n(CCCn2ccnc2)c(=O)c2cc(OC)c(OC)cc12 | -9.94% (active) | 3.73% (active) | -91.4% (active) | -91.4% (active) | -36.1% (active) | 9.33% (active) | 17.8% | -2.01% (active) | -26.7% (active) | -93.9% (active) | -40.7% (active) | -18.3% (active) | -31.8% (active) | -20.6% (active) | 57.1% | 1.35% (active) | – | – | –
14 | CCCCCCCCNC(=O)c1ccc(Cn2c(CCCC)nc3c(N)nc4ccccc4c32)cc1 | 62.8% | -77.3% (active) | 11.8% | 78.8% | 26.6% | -1.97% (active) | 68% | – | -38% (active) | -10.9% (active) | 75.5% | -54.3% (active) | 76.1% | -37.8% (active) | 87.4% | -62.2% (active) | -7.07% (active) | 8.69% (active) | 69.5%
15 | c1cncc(-c2cn3nc(-c4c[nH]c5ccccc45)sc3n2)c1 | 72.5% | 61.5% | 44.6% | 94.4% | 72.3% | 51.7% | 47.9% | 54.1% | 63.1% | 52.2% | 43.4% | 83.3% | 86.2% | 59.8% | 57.8% | 18.3% | – | – | –
16 | COc1cc2c3c(n(CCCN4CCCCC4)c(=O)c2cc1OC)-c1cc2c(cc1C3=O)OCO2 | -56.2% (active) | -72.1% (active) | -89.3% (active) | -87.2% (active) | -96.7% (active) | -82.9% (active) | 70.9% | -11.6% (active) | -47.3% (active) | -63.6% (active) | -96.1% (active) | -74.1% (active) | 46% | -68.7% (active) | – | -62% (active) | – | – | –
17 | COc1cc2c3c(n(CCCNC4CCCC4)c(=O)c2cc1OC)-c1cc2c(cc1C3=O)OCO2 | -67.4% (active) | -60.9% (active) | 76.2% | -97% (active) | -95.5% (active) | 11.7% | 80.3% | -13.8% (active) | -40.1% (active) | -70.2% (active) | -81.3% (active) | 71.9% | 80.7% | -48.7% (active) | 93.3% | 51.9% | – | – | –
18 | CS(=O)(=O)c1nccc(-c2c(-c3ccc(F)c(OCCc4ccc(F)cc4)c3)nc3sccn23)n1 | -66.3% (active) | 62.4% | -51.8% (active) | 84.8% | 45.2% | 44.7% | 29.1% | – | -43.2% (active) | 69.8% | 93.2% | 51.2% | 84.5% | -64.9% (active) | 35.5% | 81.3% | 14.4% | – | –
